Measurements: PubChem BioAssay AID1159580 (chemical genetic matrix, 2015)
In all, about 5,500 compounds went through this assay and about 2,000 (36%) were called active. Roughly 18% stayed inconclusive and do not appear here. Rule as the data show it: active = normalized growth mostly below about 0.91 (no sharp cut-off); inconclusive = no clear call, values can overlap the other calls; inactive = mostly above about 0.92. The list shows a part of the results.

Assay: chemical genetic growth profiling, strain panel (AID 1159580);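 also: tested at 20 µM; growth read once vehicle control cultures reached saturation at 30 °C; 1 = growth at the plate median or of vehicle wells; lower values mean less growth of the strain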
Conditions: growth OD
[1] = S. cerevisiae deletion strains, locus YDR150W, strain NUM1, hits give low values
[2] = S. cerevisiae deletion strains, locus YGR078C, strain PAC10, hits give low values
[3] = S. cerevisiae deletion strains, locus YJR075W, strain HOC1, hits give low values
[4] = S. cerevisiae deletion strains, locus YMR263W, strain SAP30, hits give low values
[5] = S. cerevisiae deletion strains, locus YNL153C, strain GIM3, hits give low values
[6] = S. cerevisiae deletion strains, locus YPL055C, strain LGE1, hits give low values

Measured: normalized growth

CC(=O)c1ccc(-c2ccc(C(C)=O)cc2)cc1
inactive: S. cerevisiae deletion strains, locus YAL013W, strain DEP1, hits give low values 1 | S. cerevisiae deletion strains, locus YBR229C, strain ROT2, hits give low values 0.999 | S. cerevisiae deletion strains, locus YDL101C, strain DUN1, hits give low values 1.03 | S. cerevisiae deletion strains, locus YDL134C, strain PPH21, hits give low values 1.01 | [1] 1 | S. cerevisiae deletion strains, locus YEL061C, strain CIN8, hits give low values 1.01 | [2] 1.02 | S. cerevisiae deletion strains, locus YGR229C, strain SMI1, hits give low values 1 | S. cerevisiae deletion strains, locus YHR030C, strain SLT2, hits give low values 0.999 | S. cerevisiae deletion strains, locus YHR087W, strain rtc3, hits give low values 0.987 | S. cerevisiae deletion strains, locus YJR043C, strain POL32, hits give low values 0.974 | [3] 1.02 | S. cerevisiae deletion strains, locus YKL190W, strain CNB1, hits give low values 1 | S. cerevisiae deletion strains, locus YLR039C, strain RIC1, hits give low values 1.06 | S. cerevisiae deletion strains, locus YLR058C, strain SHM2 (second series), hits give low values 0.987 | S. cerevisiae deletion strains, locus YLR085C, strain ARP6, hits give low values 0.95 | S. cerevisiae deletion strains, locus YLR262C, strain YPT6, hits give low values 1.03 | S. cerevisiae deletion strains, locus YML094W, strain GIM5, hits give low values 0.955 | S. cerevisiae deletion strains, locus YMR219W, strain ESC1, hits give low values 1.02 | [4] 1 | S. cerevisiae deletion strains, locus YMR307W, strain GAS1, hits give low values 0.977 | [5] 1.01 | S. cerevisiae deletion strains, locus YNL298W, strain CLA4 (second series), hits give low values 1.01 | S. cerevisiae deletion strains, locus YNL322C, strain KRE1, hits give low values 1.01 | S. cerevisiae deletion strains, locus YNR030W, strain Alg12, hits give low values 1.01 | S. cerevisiae deletion strains, locus YOL006C, strain TOP1, hits give low values 0.956 | [6] 0.941 | S. cerevisiae deletion strains, locus YPL241C, strain CIN2, hits give low values 0.991 | S. cerevisiae deletion strains, locus YPR135W, strain CTF4, hits give low values 1.01 | S. cerevisiae strains, strain wild type, hits give low values 1.03

CCC(=O)N1CCN(C(=O)c2ccccc2)CC1
inactive: S. cerevisiae deletion strains, locus YAL040C, strain CLN3, hits give low values 1.04 | S. cerevisiae deletion strains, locus YCL061C, strain MRC1 (second series), hits give low values 0.992 | [1] 1.01 | S. cerevisiae deletion strains, locus YDR363W, strain ESC2, hits give low values 0.993 | S. cerevisiae deletion strains, locus YER002W, strain NOP16, hits give low values 1 | [2] 0.989 | [3] 1.02 | [4] 0.994 | [5] 1.05 | S. cerevisiae deletion strains, locus YNL175C, strain NOP13, hits give low values 1.02 | S. cerevisiae deletion strains, locus YNL197C, strain WHI3, hits give low values 0.983 | S. cerevisiae deletion strains, locus YNL224C, strain SQS1, hits give low values 0.994 | S. cerevisiae deletion strains, locus YOR083W, strain WHI5 (second series), hits give low values 1.03 | [6] 1
